Our source for the INHIBITION values is ChEMBL document CHEMBL4513216, “Probing the Open Global Health Chemical Diversity Library for Multistage-Active Starting Points for Next-Generation Antimalarials” (ACS Infect Dis, 2020).

Among all 69,000 compounds or so, about 8,600 (12%) showed an effect of 50% or more. The entries come from a sample that favours strong results as a whole.

This assay concerns Plasmodium berghei. The assay is described as follows: Screen against P. berghei liver stage (PbLuc), transformed with Luciferase, at 10uM. It counts as functional, HepG2. The note with it: tested at 10 uM.
Turning to `Cc1cc(C(=O)N2CCN(CC(O)Cn3cccn3)CC2)c(C)o1` (configuration not stated), the INHIBITION is recorded as 29.6%.
With `O=C(NCCc1ccccc1)C1CCN(C(=O)Cn2cncn2)C1` (configuration not stated), the INHIBITION is 3.48%.
For `Nc1ncccc1C(=O)NCc1ccc(Br)cc1` the value was -26.3%; for `CC(C)NC(=O)N1CC(=O)c2sc(NC3CCCCC3)nc2C1`, -16.7%; for `CN1[C@H](Cn2cncn2)C[C@@H]2CN(Cc3ccsc3)CC[C@@H]21`, 54.8%.
Regarding `CC(C)N1C[C@@H]2CN(C(=O)NCc3ccccc3)CCC[C@]2(C(=O)O)C1`, the INHIBITION is on record as 34.6%.
In the case of `Cc1ccc(CNS(=O)(=O)CCCC#N)cc1F`, the INHIBITION is listed as 58.1%.
`c1nc(CCC2CCCN2)cc(N2CCCOCC2)n1` (configuration not stated): the INHIBITION turned out to be 48.9%.
With `Nc1nc(CNc2nccc(CCC(F)(F)F)n2)cs1`, the INHIBITION was 32.7%.
With `Cc1noc2ncc(C(=O)NCC3CCCOC3)cc12` (configuration not stated), the INHIBITION was found to be -6.45%.
Turning to `CCc1nnc(CN2CCCCC2Cn2nc(C)nc2C)o1` (configuration not stated), the INHIBITION was found to be 22.3%.
On to `Cc1ccccc1-c1cncc(C2CCN(C)CC2)n1`, for which the INHIBITION is reported as 38.1%.
For `CCn1ncc(CN(C)C(=O)c2cc(C(F)(F)F)n(C)n2)c1C`, the INHIBITION turned out to be 1.86%.
For `CNC(=O)c1n[nH]c2c1C(c1cccc3c1OC(C)(C)C3)CC(=O)N2` (configuration not stated) the value was 50.1%.
Turning to `CC(=O)N(C)Cc1ccccc1NCc1c(C)noc1C`, the INHIBITION is -16.1%.
With `c1cncc(CNc2ccc3nc(C4CCNCC4)nn3c2)c1`, the INHIBITION is recorded as 29.4%.
As for `CN(Cc1ccco1)Cc1cnc2n1CCN(c1ncccn1)CC2`, the INHIBITION is on record as 2.4%.
Regarding `Cc1ccc(CNC(=O)Nc2nncs2)cn1`, the INHIBITION is given as 27.4%.
With `CC(C)N(CC(C)(C)O)C(=O)NC1CC1`, the INHIBITION worked out at 23.5%.
Regarding `Cc1cnc(C)c(Oc2ccc(CN3CCCC3)cc2Cl)n1`, the INHIBITION was determined as 89.4%.
For `CNC(=O)CS(=O)(=O)Cc1cc(Cl)c2c(c1)OCCCO2` the value was 6.14%.
On to `CSCC(=O)N1CCc2c(cnc(C)c2-c2noc(-c3cscn3)n2)C1`, for which the INHIBITION was 16.7%.
`Cc1nn(C)c(=O)c2nn(-c3cccc(Cl)c3)c(C)c12`: the INHIBITION amounted to 37.2%.
`O=S(=O)(Cc1cccc(Cl)c1)CC(O)Cn1cccn1` (configuration not stated): the INHIBITION is recorded as 57.5%.
For `Cc1ccc(OCCNc2cccc(C(=O)N3CCOCC3)c2)cc1`, the INHIBITION was -17.3%.
In the case of `O=S(=O)(C1CC1)N1CC[C@H]2OCC[C@@]2(COc2ncccc2F)C1`, the INHIBITION is recorded as -58.9%.
Regarding `CC(C)c1nnc2n1CCN(C(=O)CN(C)Cc1ccccc1)C2`, the INHIBITION was 12.7%.
For `CN(CCc1cn[nH]c1)C(=O)C(c1ccc(F)cc1)N(C)C` (configuration not stated), the INHIBITION is recorded as 43.7%.
As for `c1ccc(CCN2CCN(c3ccc4nncn4n3)CC2)cc1`, the INHIBITION turned out to be 60.9%.
On to `CCc1ncc2c(n1)CN(C(=O)CC(C)NC(C)=O)C2` (configuration not stated), for which the INHIBITION amounted to 51.2%.
Consider `CC1CN(C)CCN1C(=O)c1ccc(-n2cnnc2)cc1` (configuration not stated), for which the INHIBITION is 66.1%.
As to `CNc1ncccc1CN1CCN(c2cc(NC3CC3)nc(N)n2)CC1`, the INHIBITION was 5.11%.
As for `Cc1nc2c(cc1C(=O)O)CCN(Cc1ccsc1)CC2`, the INHIBITION turned out to be 20.4%.
In the case of `CCN(CC1CN(Cc2nccn2CC)CCO1)c1cccnn1` (configuration not stated), the INHIBITION came out at 41.4%.
Consider `CCS(=O)(=O)N1CCc2ncnc(C)c2CC1`, for which the INHIBITION was 42.3%.
`CCOc1cc(CN(C)CCOC)ccc1OC(F)F`: the INHIBITION is 43.5%.
As for `CC(C1CCN(Cc2c(Cl)cncc2Cl)CC1)N1CCOCC1` (configuration not stated), the INHIBITION was determined as 52.5%.
Regarding `COCCNC(=O)NC(C)COc1ccc(F)cc1F` (configuration not stated), the INHIBITION was -2.48%.
With `CCS(=O)(=O)N1CCC2(CCCN(Cc3ccc(F)c(F)c3)C2=O)C1` (configuration not stated), the INHIBITION turned out to be 39.4%.
Consider `CN(Cc1ccco1)[C@@H]1CN(Cc2ccco2)[C@@H]2CCCO[C@H]12`, for which the INHIBITION is 15.4%.
As to `CC(C)(C)NC(=O)CNc1ncc(Br)cn1`, the INHIBITION worked out at 28.8%.
As to `COC(=O)N1CCc2ccccc2C1C(=O)NCc1nc(C)no1` (configuration not stated), the INHIBITION amounted to 43.4%.
In the case of `CN(C)c1nc(N2CCCC2)nc2c1CCN(C(=O)c1ccco1)CC2`, the INHIBITION was determined as 28.2%.
Regarding `N#Cc1ccccc1N1CC2(CCCCN2CC2CC2)CC1=O` (configuration not stated), the INHIBITION is given as 15.3%.
Regarding `CCOC(=O)Cn1ccc(O)c(Cc2ccc(Cl)cc2Cl)c1=O`, the INHIBITION was found to be 1.95%.
Regarding `Cc1cc(C)n(CC(=O)N2CCC(c3nc(C(C)C)no3)CC2)n1`, the INHIBITION was -6.42%.
On to `CN(C)C(=O)CCS(=O)(=O)Cc1cc(Cl)c2c(c1)OCCO2`, for which the INHIBITION is 54.4%.
In the case of `CN1CCO[C@@H]2CN(S(=O)(=O)c3ccccc3)CC[C@@H]2C1`, the INHIBITION is recorded as 4.02%.
`CC(C)Oc1ccccc1CNC(=O)N(C)C(C)CS(C)(=O)=O` (configuration not stated): the INHIBITION amounted to 33.2%.
Take `Cn1c(=O)c2cc(C(=O)NCCOc3ccccc3)ccc2n(C)c1=O`: the INHIBITION amounted to 33.7%.
For `COCc1cccc(CNCc2c(C)nn(C)c2N(C)C)c1` the value was 44.3%; for `Cc1cc(NC(=O)N(Cc2ccc(C#N)cc2)C(C)C)no1`, 6.33%; for `CC(C)N(C(=O)Cn1cc(Cl)cn1)c1ccccc1`, 21.8%.
`CC(Cc1ccco1)NC(=O)CCn1cccn1` (configuration not stated): the INHIBITION is listed as 38.6%.
On to `COCCN1CCOCC12CCN(Cc1ccn(C)n1)CC2`, for which the INHIBITION is reported as 34.6%.
With `CN1CCN(c2nccc(-c3cncnc3C3CCCCC3)n2)CC1`, the INHIBITION worked out at 23.4%.
With `O=C1NC2(CCN(CC(=O)N3CCOCC3)CC2)Nc2ccccc21`, the INHIBITION was found to be 3.5%.
